Results taken from PubChem BioAssay AID1210 (NMMLSC, 2008).
Calls of active or inactive are those of the source.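 The calls were made as follows: active = blocks over 70% of labeled estradiol binding at 10 µM, or over a set limit at 100 nM; inactive = the rest.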

Biological target: Estrogen receptor beta (Homo sapiens) (UniProt Q92731)
Assay: ERbeta ligand binders by competition, primary screen, cell-based, Cos7 ERbeta-GFP, flow cytometry (AID 1210);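 also: 0% = DMSO vehicle wells and 100% = complete loss of labeled estradiol signal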
Conditions: fluorescent estrogen binding, stronger effect = higher value
[1] = ligand binding inhibition, at 0.1 µM

Estrogen receptor beta (Homo sapiens), sequence (Q92731 whole entry, looked up): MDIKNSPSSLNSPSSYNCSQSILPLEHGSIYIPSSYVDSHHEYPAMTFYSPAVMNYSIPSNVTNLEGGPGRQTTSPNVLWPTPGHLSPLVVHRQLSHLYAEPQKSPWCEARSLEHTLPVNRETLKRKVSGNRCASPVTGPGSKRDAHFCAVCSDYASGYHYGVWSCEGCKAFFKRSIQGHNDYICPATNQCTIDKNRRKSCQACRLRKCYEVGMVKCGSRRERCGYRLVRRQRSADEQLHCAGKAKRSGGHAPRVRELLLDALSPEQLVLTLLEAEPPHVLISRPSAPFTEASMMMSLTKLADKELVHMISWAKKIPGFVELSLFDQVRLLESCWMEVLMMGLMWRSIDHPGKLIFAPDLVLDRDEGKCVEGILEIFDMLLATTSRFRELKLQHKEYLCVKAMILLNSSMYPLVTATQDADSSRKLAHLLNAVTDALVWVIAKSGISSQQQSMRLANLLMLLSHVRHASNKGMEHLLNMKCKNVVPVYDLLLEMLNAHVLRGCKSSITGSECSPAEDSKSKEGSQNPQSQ

Row | SMILES | inhibition (at 10 µM) | inhibition [1]
1 | COc1ccc(C2Nc3ccccc3C(=O)N2c2ccc(C)cc2)cc1Cn1cc([N+](=O)[O-])cn1 (stereo not drawn) | 20% (inactive) | 2%
2 | COc1ccc(-c2nnc(SCC(=O)c3cc(C)n(Cc4cccs4)c3C)o2)cc1 | 27% (inactive) | 1%
3 | CCc1ccc2[nH]c(=O)c(CN(Cc3ccc4c(c3)OCO4)C(=O)c3ccco3)cc2c1 | 13% (inactive) | 6%
4 | C=CCn1c(SCC(=O)NC(=O)NCc2ccco2)nc2sc(CC)cc2c1=O | 33% (inactive) | 10%
5 | O=c1nc2s/c(=C\c3ccco3)c(=O)n2nc1Cc1ccc(F)cc1 | 16% (inactive) | 35%
6 | COc1cc(C(C#N)N2N=C(c3ccccc3)CC2c2ccccc2)ccc1O (stereo not drawn) | 54% (inactive) | 5%
7 | N#CC1=C(N)OC2=C(CCC/C2=C/c2ccoc2)C1c1ccoc1 (stereo not drawn) | 20% (inactive) | 34%
8 | Cc1ccc(Cn2c(NC(=O)c3ccco3)nc3ccccc32)cc1 | 10% (inactive) | 19%
9 | Cc1nnc(Oc2ccccc2F)c2ccccc12 | 47% (inactive) | 38%
10 | COc1cc(/C=N/N2CCN(C3c4ccccc4-c4ccccc43)CC2)ccc1O | 39% (inactive) | 10%
11 | CCOC(=O)C1=C(O)/C(=C\c2ccc(CNC(=O)C(=O)Nc3ccccc3)o2)N=C1C | 20% (inactive) | 61%
12 | O=C(Nc1nccs1)c1ccc2nccnc2c1 | 36% (inactive) | 25%
13 | CCC(=O)Oc1ccc(C(CC)C(CC)c2ccc(OC(=O)CC)cc2)cc1 (stereo not drawn) | 82% (active) | 83%
14 | O=C(O)c1ccc2c(c1)C1C=CCC1C(c1cc3c(cc1Br)OCO3)N2 (stereo not drawn) | 38% (inactive) | 6%
